Results: PubChem BioAssay (NCATS)
Records with an inconclusive call do not appear. Calls of active or inactive are those of the source. Calls follow the shape of the dose curve; as a rule, active = well fitted curve in the direction sought with a large enough effect; inconclusive = small, poorly fitted or top-dose-only effect, or another doubt; inactive = no such curve, though single readings can be large; an effect the other way counts as inactive or inconclusive.

How the values were obtained:
[1] = S16 Schwann cell PMP22 intronic element firefly luciferase assay (AID 624032); also: nearly all actives have a fitted effect of over 30% in size
Method in brief: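 Rat S16 Schwann cells stably carrying a PMP22 intronic element-driven Fluc reporter were seeded overnight, then exposed to compounds for 24 h at 37 °C. Luminescence was normalized to PTC124 (positive control) and DMSO (0% activity).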

AA1029 = test: qHTS profiling for inhibitors of Plasmodium falciparum proliferation (AID 504749); also: nearly all actives have a fitted effect of over 60% in size; conditions: P. falciparum in erythrocytes, SYBR Green DNA, 72 h; series mostly up to 28.7 µM
Method in brief: (§1)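 Quantitative HTS: compounds pinned into medium, infected erythrocytes added (0.3% parasitemia, 2.5% hematocrit), 72 h culture at 37 C under 5% CO2. Saponin/Triton lysis with SYBR Green I, overnight RT, then fluorescence read.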

AS120 = test: as above; conditions: P. falciparum in erythrocytes, SYBR Green DNA, 72 h; series mostly up to 28.7 µM
Method in brief: as §1

ATS95 = test: as above; conditions: P. falciparum in erythrocytes, SYBR Green DNA, 72 h; series mostly up to 28.7 µM
Method in brief: as §1

CP217 = test: as above; conditions: P. falciparum in erythrocytes, SYBR Green DNA, 72 h; series mostly up to 28.7 µM
Method in brief: as §1

CP247 = test: as above; conditions: P. falciparum in erythrocytes, SYBR Green DNA, 72 h; series mostly up to 28.7 µM
Method in brief: as §1

CP256 = test: as above; conditions: P. falciparum in erythrocytes, SYBR Green DNA, 72 h; series mostly up to 28.7 µM
Method in brief: as §1

CP260 = test: as above; conditions: P. falciparum in erythrocytes, SYBR Green DNA, 72 h; series mostly up to 28.7 µM
Method in brief: as §1

CP265 = test: as above; conditions: P. falciparum in erythrocytes, SYBR Green DNA, 72 h; series mostly up to 28.7 µM
Method in brief: as §1

CP266 = test: as above; conditions: P. falciparum in erythrocytes, SYBR Green DNA, 72 h; series mostly up to 28.7 µM
Method in brief: as §1

CP297 = test: as above; conditions: P. falciparum in erythrocytes, SYBR Green DNA, 72 h; series mostly up to 28.7 µM
Method in brief: as §1

CP335 = test: as above; conditions: P. falciparum in erythrocytes, SYBR Green DNA, 72 h; series mostly up to 28.7 µM
Method in brief: as §1

DIV14 = test: as above; conditions: P. falciparum in erythrocytes, SYBR Green DNA, 72 h; series mostly up to 28.7 µM
Method in brief: as §1

GB4 = test: as above; conditions: P. falciparum in erythrocytes, SYBR Green DNA, 72 h; series mostly up to 28.7 µM
Method in brief: as §1

P93_24 = test: as above; conditions: P. falciparum in erythrocytes, SYBR Green DNA, 72 h; series mostly up to 28.7 µM
Method in brief: as §1

P94_40 = test: as above; conditions: P. falciparum in erythrocytes, SYBR Green DNA, 72 h; series mostly up to 28.7 µM
Method in brief: as §1

PC15 = test: as above; conditions: P. falciparum in erythrocytes, SYBR Green DNA, 72 h; series mostly up to 28.7 µM
Method in brief: as §1

SC27B = test: as above; conditions: P. falciparum in erythrocytes, SYBR Green DNA, 72 h; series mostly up to 28.7 µM
Method in brief: as §1

TAB109 = test: as above; conditions: P. falciparum in erythrocytes, SYBR Green DNA, 72 h; series mostly up to 28.7 µM
Method in brief: as §1

TAB165 = test: as above; conditions: P. falciparum in erythrocytes, SYBR Green DNA, 72 h; series mostly up to 28.7 µM
Method in brief: as §1

Measured: Potency
Potency is read from the fitted curve at half-maximal effect.

O=c1[nH]c(=O)n([C@H]2C[C@H](O)[C@@H](CO)O2)cc1/C=C/Br
inactive: [1]

CC1(C)S[C@@H]2[C@H](N)C(=O)N2C1C(=O)O (stereo not given in full)
inactive: [1] | AA1029 | AS120 | ATS95 | CP217 | CP247 | CP256 | CP260 | CP265 | CP266 | CP297 | CP335 | DIV14 | GB4 | P93_24 | P94_40 | PC15 | SC27B | TAB109 | TAB165

C=C1Nc2ccccc2C(=O)N1c1ccccc1C
inactive: [1] | AA1029 | AS120 | ATS95 | CP217 | CP247 | CP256 | CP260 | CP265 | CP266 | CP297 | CP335 | DIV14 | GB4 | P93_24 | P94_40 | PC15 | SC27B | TAB109 | TAB165

CCCCCC(O)C1C(=O)OC(C)C(O)\C=C/C=C\C=C/C=C\C=C(\C)C(O)C(O)C(O)CC(O)CC(O)CC(O)CC(O)CC1O (stereo not given)
inactive: [1] | AA1029 | AS120 | ATS95 | CP217 | CP247 | CP256 | CP260 | CP265 | CP266 | CP297 | CP335 | DIV14 | GB4 | P93_24 | P94_40 | PC15 | SC27B | TAB109 | TAB165

OCC(O)[C@H]1O[C@@H]2O[C@H](C(Cl)(Cl)Cl)O[C@@H]2[C@H]1O (stereo not given in full)
inactive: [1] | AA1029 | AS120 | ATS95 | CP217 | CP247 | CP256 | CP260 | CP265 | CP266 | CP297 | CP335 | DIV14 | GB4 | P93_24 | P94_40 | PC15 | SC27B | TAB109 | TAB165

Cc1ccc2c(c1)[C@@H]1CN(C)CC[C@H]1N2
inactive: AA1029 | AS120 | ATS95 | CP217 | CP247 | CP256 | CP260 | CP265 | CP297 | CP335 | DIV14 | P93_24 | P94_40 | PC15 | SC27B | TAB109 | TAB165

C[C@@H]1CC[C@H]2[C@@H](C)C(=O)O[C@@H]3OC4(C)CC[C@@H]1C32OO4 (stereo not given in full)
active: AA1029 11.2 nM | AS120 7.1 nM | ATS95 11.2 nM | CP217 10 nM | CP247 10 nM | CP256 10 nM | CP260 10 nM | CP265 7.9 nM | CP266 19 nM | CP297 15.1 nM | CP335 6.7 nM | DIV14 7.6 nM | GB4 6.7 nM | P93_24 3.5 nM | P94_40 2.8 nM | PC15 10 nM | SC27B 7.1 nM | TAB109 4.5 nM | TAB165 3.2 nM

C[C@]12C=CC(=O)C=C1CC[C@@H]1C2CC[C@]2(C)OC(=O)CCC12 (stereo not given in full)
inactive: [1] | AA1029 | AS120 | ATS95 | CP217 | CP247 | CP256 | CP260 | CP265 | CP266 | CP297 | CP335 | DIV14 | GB4 | P93_24 | P94_40 | PC15 | SC27B | TAB109 | TAB165

Nc1nc(O)c(-c2ccccc2)o1
inactive: [1] | AA1029 | AS120 | ATS95 | CP217 | CP247 | CP256 | CP260 | CP265 | CP297 | CP335 | DIV14 | GB4 | P93_24 | P94_40 | PC15 | SC27B | TAB109 | TAB165

OC[C@@H](O)[C@H]1O[C@@H]2OC(C(Cl)(Cl)Cl)O[C@H]2[C@H]1O (stereo not given in full)
inactive: [1] | AA1029 | AS120 | ATS95 | CP217 | CP247 | CP256 | CP260 | CP265 | CP266 | CP297 | CP335 | DIV14 | GB4 | P93_24 | P94_40 | PC15 | SC27B | TAB109 | TAB165

C#CCN1CC(=O)N(COC(=O)[C@@H]2[C@@H](C=C(C)C)C2(C)C)C1=O
inactive: AA1029 | AS120 | ATS95 | CP217 | CP247 | CP256 | CP260 | CP265 | CP335 | DIV14 | GB4 | P93_24 | P94_40 | PC15 | SC27B | TAB109 | TAB165

Cc1cc(C)cc(C(=O)OC2CC3CCC(C2)N3C)c1 (stereo not given)
inactive: AA1029 | AS120 | ATS95 | CP217 | CP247 | CP256 | CP260 | CP265 | CP266 | CP297 | CP335 | GB4 | P93_24 | P94_40 | SC27B | TAB109 | TAB165
active: DIV14 7570 nM

CC1(C)[C@@H](C=C(Cl)Cl)[C@@H]1C(=O)OCc1c(F)c(F)cc(F)c1F
inactive: AA1029 | AS120 | ATS95 | CP217 | CP247 | CP256 | CP260 | CP265 | CP266 | CP335 | DIV14 | GB4 | P93_24 | P94_40 | PC15 | SC27B | TAB165

CN1C2CCC1C(C(=O)O)C(OC(=O)c1ccccc1)C2 (stereo not given)
inactive: [1] | AA1029 | AS120 | ATS95 | CP217 | CP247 | CP256 | CP260 | CP265 | CP266 | CP297 | CP335 | DIV14 | GB4 | P93_24 | P94_40 | PC15 | SC27B | TAB109 | TAB165

COc1ccc2c3c1O[C@H]1[C@@H](O)C=C[C@H]4C(C2)NCCC341 (stereo not given in full)
inactive: [1] | AA1029 | AS120 | ATS95 | CP217 | CP247 | CP256 | CP260 | CP265 | CP266 | CP297 | CP335 | DIV14 | GB4 | P93_24 | P94_40 | PC15 | SC27B | TAB109 | TAB165

O=[N+]([O-])OC1CO[C@H]2C(O[N+](=O)[O-])COC12 (stereo not given in full)
inactive: [1] | AA1029 | AS120 | ATS95 | CP217 | CP247 | CP256 | CP260 | CP265 | CP266 | CP297 | CP335 | DIV14 | GB4 | P93_24 | P94_40 | PC15 | SC27B | TAB109 | TAB165

CC1OC(O[C@H]2C[C@@H](O)[C@]3(CO)[C@@H]4C(CC[C@]3(O)C2)[C@@]2(O)CC[C@H](C3=CC(=O)OC3)[C@@]2(C)C[C@H]4O)C(O)C(O)C1O (stereo not given in full)
inactive: [1] | AA1029 | AS120 | ATS95 | CP217 | CP247 | CP256 | CP260 | CP265 | CP266 | CP297 | CP335 | DIV14 | GB4 | P93_24 | P94_40 | SC27B | TAB109 | TAB165

[S]=[Sb][S][Sb]=[S]
inactive: [1] | AA1029 | AS120 | ATS95 | CP217 | CP247 | CP256 | CP260 | CP265 | CP266 | CP297 | CP335 | DIV14 | GB4 | P93_24 | P94_40 | PC15 | SC27B | TAB109 | TAB165

CCOC(=O)/C=C(C)/C=C/CC(C)CCCC(C)C (stereo not given)
inactive: [1] | AA1029 | AS120 | ATS95 | CP217 | CP247 | CP256 | CP260 | CP265 | CP266 | CP297 | CP335 | DIV14 | GB4 | P93_24 | P94_40 | PC15 | SC27B | TAB109 | TAB165

CCCCCCC(=O)O[C@H]1CC[C@H]2[C@@H]3CCC4CC(=O)C=C(C)[C@]4(C)[C@H]3CC[C@]12C (stereo not given in full)
active: [1] 11400 nM | CP335 8490 nM
inactive: AA1029 | AS120 | ATS95 | CP217 | CP247 | CP256 | CP265 | CP266 | CP297 | DIV14 | GB4 | P93_24 | P94_40 | SC27B | TAB109 | TAB165
